APOBEC3A inh = human APOBEC3A DNA deaminase inhibition; recombinant A3A, FAM/TAMRA ssDNA deamination fluorescence; 330,000 compounds, 0.41% hits; inhibition, % at 20 µM; AID 493011;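 active means at least 40% inhibition at 20 µM here, with at most 30% in a related deaminase screen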;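 further: plate controls were A3A with DMSO for no effect and wells lacking A3A enzyme for full effect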
PHOSPHO1 block = PHOSPHO1 (human) inhibition; recombinant PHOSPHO1, absorbance phosphatase assay; inhibition, % at 13.3 µM; 290,000 compounds, 1.1% hits; AID 1565; in the data active means inhibition above about 60%
APOBEC3G inh = blocks human APOBEC3G single-stranded DNA deamination; Q9HC16; recombinant A3G, ssDNA deamination FAM/TAMRA fluorescence; inhibition, % at 20 µM; 330,000 compounds, 0.28% hits; AID 493012;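 active means inhibition of at least 40% at 20 µM, with no more than 30% in the related APOBEC3A deaminase screen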;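 further: plate controls were DMSO wells with A3G for no effect and wells lacking A3G enzyme for full effect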
PABP FP inh = blocks human PABP binding to poly(A) RNA. calls only at 35 µM. fluorescence polarization. 290,000 compounds, 1% hits;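 further: calls also rest on retests at 20 µM and on dose response follow-up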
eIF4H FP inh = inhibitors of RNA binding by human eIF4H. Q15056. 290,000 compounds, 0.94% hits. inhibition, % at 35 µM. eIF4H fluorescence polarization binding assay;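 further: calls also rest on retests at 20 µM and on dose response follow-up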
MLLE-PAM2 inh = inhibitors of microRNA-mediated deadenylation, human PABP1 MLLE binding; inhibition, % at 20 µM; P11940; 360,000 compounds, 0.36% hits; GST-MLLE / FITC-PAM2 fluorescence polarization; in the data active means inhibition above about 35%, passing the limit was not always enough;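 further: plate controls were DMSO wells with GST-MLLE for no effect and wells lacking GST-MLLE protein for full effect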
A3G conf = confirmation of human APOBEC3G DNA deaminase inhibitors | shares compounds with APOBEC3G inh | recombinant A3G ssDNA deaminase, UDG/FAM-TAMRA fluorescence | inhibition, % at 20 µM | 890 compounds, 72% hits | AID 493152;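 active means inhibition reaching a set limit in any replicate at 20 µM, the limit being 80% of the first screen's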
UDG ctr A3G = counter-screen for APOBEC3G inhibitors: E. coli UDG; 710 tested, under 10 active; UDG counterscreen, FAM/TAMRA oligo fluorescence; shares compounds with APOBEC3G inh; inhibition, % at 20 µM; AID 504715;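 active means compounds giving 40% or more inhibition at 20 µM in any one of the three replicates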;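 further: plate controls were DMSO wells with UDG and oligo for no effect and DMSO wells lacking both for full effect; inhibitors lower the FAM signal released by uracil excision and alkaline cleavage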
Target sequence (P12295 whole entry, looked up): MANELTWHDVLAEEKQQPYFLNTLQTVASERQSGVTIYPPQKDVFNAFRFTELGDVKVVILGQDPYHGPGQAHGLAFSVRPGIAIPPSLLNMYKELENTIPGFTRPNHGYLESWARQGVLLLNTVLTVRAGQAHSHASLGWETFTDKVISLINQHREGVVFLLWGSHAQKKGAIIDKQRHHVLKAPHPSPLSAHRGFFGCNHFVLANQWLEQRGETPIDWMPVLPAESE
* hit, by the source's call; i = inactive; ? = inconclusive; . = no result shown; + = active, no number. Only some compounds are listed: those with a hit (about 2.6% of all), similar ones and a draw of the others. Unless noted, how the calls were made is not given here.

SMILES	APOBEC3A inh	PHOSPHO1 block	APOBEC3G inh	PABP FP inh	eIF4H FP inh	MLLE-PAM2 inh	A3G conf	UDG ctr A3G
Brc1ccccc1-c1nnc2sc(-c3ccc4c(c3)OCCO4)nn12	-4	0	-13	i	12	-20	.	.
Clc1ccccc1-c1nnc2sc(-c3ccc4c(c3)OCO4)nn12	-1	79*	53*	i	8	-15	40*	-6
COc1ccccc1C(=O)Nc1cc(Cl)ccc1O	-2	19	-8	i	-4	-21	.	.
FC(F)Oc1ccc(/C=N/n2c(Cc3ccc(Br)cc3)n[nH]c2=S)cc1	4	31	48*	i	-7	-47	42*	-2
O=C(CN1C(=O)C(=O)N(C2CCCC2)C1=O)Nc1ccc(OC(F)F)cc1	3	.	0	.	.	-3	.	.
CCn1c(N)c(C(=O)NC)sc1=S	2	56	59*	i	-14	35	24	.
O=C1CC(c2cccs2)Sc2nc3ccccc3n21 (centres undefined)	3	18	-3	i	3	-88	.	.
COc1ccccc1CCC(=O)NNC(=O)Cn1nc(C)cc1C	.	.	.	.	.	16	.	.
O=S(=O)(c1ccc(=S)[nH]c1)N1CCOCC1	-1	.	44*	.	.	46*	73*	-2
CCCCCCNC(=O)N[C@@H](C(=O)NCCC[C@H]1CN2C(=NC[C@@H]2Cc2ccccc2)N1CCc1cccc(OC)c1)C(C)C	10	26	54*	i	-10	.	32*	.
CC1CCCN(CCCNC(=O)c2cn(C)c3ccc(S(=O)(=O)N(C)C4CCCCC4)cc3c2=O)C1 (centres undefined)	-3	40	-5	i	-7	-13	.	.
CCCS(=O)(=O)NC(=O)C1(C)CCN(C(=O)c2cccs2)C1 (centres undefined)	.	.	.	.	.	0	.	.
Cc1ccc(/C=N/n2c(-c3ccco3)n[nH]c2=S)s1	-6	46	41*	i	4	-40	75*	1
Cc1nn(-c2ccccc2)c(C)c1/C=N/n1c(-c2ccncc2)n[nH]c1=S	-4	18	42*	i	3	-33	77*	1
COCCNC(=O)C1(C)CCCN(Cc2ccc(Cl)c(Cl)c2)C1 (centres undefined)	.	.	.	.	.	-5	.	.
COCc1cc(C)c(C#N)c(=S)[nH]1	2	42	80*	i	-7	37*	79*	-3
N#C/C(=C(/O)COc1ccc(Cl)cc1)c1nc2ccccc2s1	-3	47	57*	i	-6	5	-2	1
CCOc1ccc(NS(=O)(=O)c2ccc(NC(=O)c3cccnc3)c(OC)c2)cc1	3	-8	1	i	-12	11	.	.
COc1ccccc1NS(=O)(=O)c1cc(NC(=O)c2cc[n+]([O-])cc2)ccc1N1CCCC1	2	-24	44*	i	3	36	34*	2
CC(=O)c1ccc(N2CCN(S(=O)(=O)c3c(C)[nH]c(C)c3C(=O)N3CCCCC3)CC2)cc1	-3	-29	-2	i	3	3	.	.
CCCn1c(=O)c2ccccc2n2c(SCC(=O)c3ccccc3)nnc12	-6	-3	0	i	-2	-100	.	.
CC(C)Cn1c(-c2ccccc2F)n[nH]c1=S	-5	-17	41*	i	4	-16	82*	0
COc1cc(/C=C/C(=O)N2C(=O)c3cccc(N)c3C2=O)cc(OC)c1OC	-2	-1	-6	i	6	-18	.	.
Cc1cc(C(=O)O)ccc1-n1c(C)cc(C=C2C(=O)c3ccccc3C2=O)c1C	8	-8	51*	i	27	-39	11	.
Cc1ccc(NNS(=O)(=O)c2ccc(C)cc2)cc1	-2	49	69*	i	-11	13	65*	-3
SMILES	APOBEC3A inh	PHOSPHO1 block	APOBEC3G inh	PABP FP inh	eIF4H FP inh	MLLE-PAM2 inh	A3G conf	UDG ctr A3G
COc1ccc(CC(=S)N2CCOCC2)cc1	2	73*	45*	i	-9	24	41*	-2
Cc1cc(C)c2c(=O)n(CC(=O)Nc3cccc(F)c3)sc2n1	5	-49	76*	i	-10	19	84*	1
CCCCn1nnc(NC(=O)c2sc3cc(Cl)ccc3c2Cl)n1	1	4	2	i	1	-11	.	.
S=c1nc(C2CCCCC2)[nH][nH]1	1	-11	43*	i	3	24	87*	-5
S=c1[nH]nc(-c2ccco2)n1/N=C/c1ccccc1Cl	-5	38	45*	i	4	-75	37*	3
COc1cccc(Nc2n[nH]c(=S)s2)c1	1	49	58*	i	-12	18	63*	2
N#Cc1c2ccc(OCC(N)=O)cc2n2ccccc12	-5	46	-9	i	32	35	.	.
Cc1n[nH]c(=S)n1/N=C/c1c(O)ccc2ccccc12	-3	-144	46*	i	-8	-48	85*	-2
CCOC(=O)c1[nH]cc(-c2ccccc2)c1N1CCOCC1	1	80*	62*	i	-1	30	41*	-4
Cc1ccc(NC(=O)C2CCN(c3nc(C)cc(C)n3)CC2)cc1	0	-3	48*	i	8	-3	-7	0
C=CCOc1ccc(/C=C/C(=O)OCC(=O)N(C)CC(=O)Nc2ccccc2Cl)cc1	0	.	-9	.	.	-5	.	.
Cc1cc(-c2n[nH]c(=S)n2/N=C/c2ccc(C)s2)n[nH]1	5	49	55*	i	-4	-22	72*	-3
COc1ccc2oc(=O)c(C(=O)NCc3ccccc3)cc2c1	-2	44	-7	i	-3	0	.	.
COCCCn1c(-c2ccc(Cl)cc2)n[nH]c1=S	-1	98*	49*	i	-11	-8	58*	-5
CC1Cc2ccccc2N1C(=S)NC(=O)C1(C)CC1(Cl)Cl (centres undefined)	1	0	-4	i	8	19	.	.
COCCN(C(=O)COC(=O)Cc1ccc(Cl)cc1Cl)c1c(N)n(Cc2ccccc2)c(=O)[nH]c1=O	7	.	43*	.	.	-3	-2	.
COC(=O)Nc1ccc(S(=O)(=O)N2CCCCC2C(=O)NCc2ccco2)cc1 (centres undefined)	1	-7	63*	i	-1	-11	2	.
CC(=O)NCCC(=O)Nc1nc(-c2c[nH]c3ccccc23)cs1	-4	31	79*	i	-13	-11	-5	1
CCOC(=O)c1ccc(S(=O)(=O)Nc2cc(S(=O)(=O)N3CCOCC3)ccc2O)cc1	1	.	52*	.	.	32	27*	-4
O=[N+]([O-])c1ccc(Cl)c(/C=N/n2c(-c3ccncc3)n[nH]c2=S)c1	0	-83	48*	i	5	-81	57*	-6

Source: PubChem BioAssay
